Experimental data from PubChem BioAssay (NCATS).
Inconclusive results are not listed. Calls of active or inactive are those of the source. Calls come from the whole dose curve; as a rule, active = well fitted curve in the direction sought with a large enough effect; inconclusive = small, poorly fitted or top-dose-only effect, or another doubt; inactive = no such curve, though single readings can be large; an effect the other way counts as inactive or inconclusive.

Legend:
[1] = qHTS to identify inhibitors of the type 1 interferon - major histocompatibility complex class I in skeletal muscle: primary screen against the NCATS Pharmaceutical Collection (AID 1347407);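 note: luminescence of HiBiT knocked into endogenous HLA-B as interferon-induced MHC class I level; % is set by controls: 0 for no effect and ±100 for the full control effect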
How it was run: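 HLA-B HiBiT myoblasts, dexamethasone-free growth medium + 4 ng/ml IFN-b; compounds pinned 1 h after seeding, […] from 46 uM; 24 h, 37 C, 5% CO2; lytic HiBiT detection, 10 min RT, luminescence.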

[2] = target: Protein phosphatase 1D (Homo sapiens) (UniProt O15297); experiment: RapidFire Mass Spectrometry qHTS Assay for Modulators of WT P53-Induced Phosphatase 1 (WIP1) (AID 1347424);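 note: amount of dephosphorylated VEPPL-S-QETFS peptide product formed by WIP1; series mostly up to about 63 µM; plate controls were DMSO wells for no effect and GSK830371 inhibitor control at 10 µM for full effect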
How it was run: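 WIP1 (10 nM final) was preincubated 1 h at room temperature with compounds in Tris-HCl pH 7.5, 30 mM MgCl2, TCEP, EGTA, BSA; 2 uM VEPPL-pS-QETFS phosphopeptide was added for 5 min, quenched with formic acid, and dephosphorylated product quantified by RapidFire MS.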

[3] = target: Protein phosphatase 1D (Homo sapiens) (UniProt O15297); experiment: Rhodamine-PBP qHTS Assay for Modulators of WT P53-Induced Phosphatase 1 (WIP1) (AID 1347425); note: % of control where 0% means no effect
How it was run: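 The read-out is the change in Rhodamine-PBP fluorescence (f1 - f0, ex 525/em 598 nm) as Pi is released, read each minute for 11 min. Final reaction: 5 nM WIP1, 10 uM phosphopeptide VEPPL-pS-QETFS, 10 uM Rh-PBP, 50 mM Tris-HCl pH 7.5, 30 mM MgCl2. Compound was preincubated with enzyme for 1 hour at room temperature.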

[4] = Primary qHTS for inhibitors of La Crosse Virus (LACV) - induced cell death in SH-SY5Y cells (AID 1508616);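 note: top concentration of the series differs between compounds; 0% = infected DMSO wells and 100% = uninfected DMSO wells; higher means more rescue of cells from virus-induced death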
How it was run: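 Readout was luminescence from ATPLite 1step added after a 6-day LACV infection (0.01 MOI) of SH-SY5Y cells that had received pin-transferred compound 24 hr after seeding.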

[5] = target: Calcium and integrin-binding protein 1 (Homo sapiens) (UniProt Q99828); experiment: Primary qHTS for Identification of Calcium Integrin Binding Protein 1 (CIB1) Competitor (AID 1508620);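 note: GST tagged CIB1 binding a fluorescein labelled alphaIIb integrin peptide tracer; top concentration of the series differs between compounds; % is set by controls: 0 for no effect and ±100 for the full control effect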
How it was run: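 Fluorescence polarization competition: CIB1-GST (1 uM final) preincubated with compound 15 min at room temperature, then FITC-labeled alphaIIb peptide (100 nM final) added for another 15 min. Polarization read at Ex 480/Em 540.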

Sequence of Calcium and integrin-binding protein 1 (Homo sapiens) (Q99828 whole entry, looked up): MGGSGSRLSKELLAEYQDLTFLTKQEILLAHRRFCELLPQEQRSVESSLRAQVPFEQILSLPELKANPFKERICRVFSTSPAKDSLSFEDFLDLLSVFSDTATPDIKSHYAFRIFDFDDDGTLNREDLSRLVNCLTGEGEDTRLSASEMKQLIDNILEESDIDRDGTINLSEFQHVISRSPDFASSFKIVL
Sequence of Protein phosphatase 1D (Homo sapiens) (O15297 whole entry, looked up): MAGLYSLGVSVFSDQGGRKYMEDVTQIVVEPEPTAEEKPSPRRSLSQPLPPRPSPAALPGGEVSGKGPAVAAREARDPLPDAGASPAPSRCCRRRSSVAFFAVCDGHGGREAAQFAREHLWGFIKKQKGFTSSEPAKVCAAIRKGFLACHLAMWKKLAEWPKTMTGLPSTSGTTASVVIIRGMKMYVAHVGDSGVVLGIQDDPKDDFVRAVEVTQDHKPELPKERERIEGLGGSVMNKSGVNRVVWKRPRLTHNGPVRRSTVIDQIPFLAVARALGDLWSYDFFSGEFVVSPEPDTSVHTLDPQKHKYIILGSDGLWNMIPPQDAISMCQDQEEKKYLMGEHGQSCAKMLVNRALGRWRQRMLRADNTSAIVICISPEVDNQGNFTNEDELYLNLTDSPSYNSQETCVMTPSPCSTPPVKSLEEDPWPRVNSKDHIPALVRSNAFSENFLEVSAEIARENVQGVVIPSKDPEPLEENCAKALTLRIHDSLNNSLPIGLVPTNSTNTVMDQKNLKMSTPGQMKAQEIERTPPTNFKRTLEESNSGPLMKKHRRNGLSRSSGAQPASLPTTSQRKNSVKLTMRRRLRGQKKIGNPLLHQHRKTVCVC

CCOC(N)=O
inactive: outcome [1] | outcome [2] | outcome [3] | outcome [4] | outcome [5]

NC(=O)c1ccc([N+](=O)[O-])cc1Cl
inactive: outcome [1] | outcome [2] | outcome [3] | outcome [4] | outcome [5]

CC(=O)Nc1cccc(O)c1
inactive: outcome [1] | outcome [2] | outcome [3] | outcome [4] | outcome [5]

O=C(/C=C/c1ccc(O)c(O)c1)O[C@@H]1C[C@@](OC(=O)/C=C/c2ccc(O)c(O)c2)(C(=O)O)C[C@@H](O)[C@@H]1O
inactive: outcome [1] | outcome [2] | outcome [3] | outcome [4] | outcome [5]

NC(=O)NS(=O)(=O)c1ccc(N)cc1
inactive: outcome [1] | outcome [2] | outcome [3] | outcome [4] | outcome [5]

CC1(C)S[C@@H]2[C@H](N=CN3CCCCCC3)C(=O)N2[C@H]1C(=O)O
inactive: outcome [1] | outcome [2] | outcome [3] | outcome [4] | outcome [5]

CCN1CC(CCN2CCOCC2)C(c2ccccc2)(c2ccccc2)C1=O (centres undefined)
inactive: outcome [1] | outcome [2] | outcome [3] | outcome [4] | outcome [5]

Nc1c2c(nc3c1CCC3)CCCC2
inactive: outcome [1] | outcome [2] | outcome [3] | outcome [4] | outcome [5]

C[n+]1ccccc1/C=N/O
inactive: outcome [1] | outcome [2] | outcome [3] | outcome [4] | outcome [5]

Cc1c(C(=O)NCCO)[n+](=O)c2ccccc2n1[O-]
inactive: outcome [1] | outcome [2] | outcome [3] | outcome [4] | outcome [5]

NNc1nnc(NN)c2ccccc12
inactive: outcome [1] | outcome [2] | outcome [3] | outcome [4] | outcome [5]

CCN(CC)CCc1nc(-c2ccccc2)no1
inactive: outcome [1] | outcome [2] | outcome [3] | outcome [4] | outcome [5]

O=C(O)Cc1cn(-c2ccccc2)nc1-c1ccc(Cl)cc1
inactive: outcome [1] | outcome [2] | outcome [3] | outcome [4] | outcome [5]

COC(=O)c1cccnc1
inactive: outcome [1] | outcome [2] | outcome [3] | outcome [4] | outcome [5]

CCCNC(C)C(=O)Nc1c(C)csc1C(=O)OC (centres undefined)
inactive: outcome [1] | outcome [2] | outcome [3] | outcome [4] | outcome [5]

C1CCN2C[C@@H]3C[C@@H](CN4CCCC[C@@H]34)[C@H]2C1
inactive: outcome [1] | outcome [2] | outcome [3] | outcome [4] | outcome [5]

O=C(OOC(=O)c1ccccc1)c1ccccc1
inactive: outcome [1] | outcome [2] | outcome [3] | outcome [4] | outcome [5]

O=c1[nH]c(=O)c2ccccc2o1
inactive: outcome [1] | outcome [2] | outcome [3] | outcome [4] | outcome [5]

Nc1ncnc2c1ncn2[C@@H]1O[C@H](COP(=O)(O)O)[C@@H](O)[C@H]1O
inactive: outcome [1] | outcome [2] | outcome [3] | outcome [4] | outcome [5]

CCN(CC)CCOC(=O)C(c1ccccc1)c1ccccc1
inactive: outcome [1] | outcome [2] | outcome [3] | outcome [4] | outcome [5]

O=C(O)c1ccccc1C(=O)Nc1ccc(S(=O)(=O)Nc2nccs2)cc1
inactive: outcome [1] | outcome [2] | outcome [3] | outcome [4] | outcome [5]

CC(C)c1cc2c(cc1S(=O)(=O)O)[C@@]1(C)CCC[C@@](C)(C(=O)O)[C@@H]1CC2
inactive: outcome [1] | outcome [2] | outcome [3] | outcome [4] | outcome [5]

C/C=C1\[C@H]2C=C(C)C[C@]1(N)c1ccc(=O)[nH]c1C2
inactive: outcome [1] | outcome [2] | outcome [3] | outcome [4] | outcome [5]

CC(CN(C)C)C(C)(O)Cc1ccc(Cl)cc1 (centres undefined)
inactive: outcome [1] | outcome [2] | outcome [3] | outcome [4] | outcome [5]

C=CCN1C[C@H](C(=O)N(CCCN(C)C)C(=O)NCC)C[C@@H]2c3cccc4[nH]cc(c34)C[C@H]21
inactive: outcome [1] | outcome [2] | outcome [3] | outcome [4] | outcome [5]

CC1(C)S[C@@H]2[C@H](NC(=O)C(C(=O)O)c3ccccc3)C(=O)N2[C@H]1C(=O)O (some centres undefined)
inactive: outcome [1] | outcome [2] | outcome [3] | outcome [4] | outcome [5]

CC(C)(C)C(=O)OCOC(=O)[C@@H]1N2C(=O)[C@@H](NC(=O)[C@H](N)c3ccccc3)[C@H]2SC1(C)C
inactive: outcome [1] | outcome [2] | outcome [3] | outcome [4] | outcome [5]

NC(N)=NCCN1CCCCCCC1
inactive: activity change, negative = inhibition [1] -12.2% [at 0.727 µM] | activity change, negative = inhibition [2] 2.05% [at 0.505 µM] | activity change, negative = inhibition [3] 1.78% [at 0.575 µM] | activity change [4] -10.9% [at 0.0343 µM] | activity change, negative = inhibition [5] -2.06% [at 1.07 µM]

CC(=O)OC[C@H]1O[C@@](COC(C)=O)(O[C@H]2O[C@H](COC(C)=O)[C@@H](OC(C)=O)[C@H](OC(C)=O)[C@H]2OC(C)=O)[C@@H](OC(C)=O)[C@@H]1OC(C)=O
inactive: outcome [1] | outcome [2] | outcome [3] | outcome [4] | outcome [5]

CC(C)=CCC[C@@](C)(O)[C@H]1CC=C(C)CC1
inactive: outcome [1] | outcome [2] | outcome [4] | outcome [5]
